Measured values published in PubChem BioAssay (NCATS).
Records with an inconclusive call do not appear. Active and inactive are the calls of the source. Calls come from the whole dose curve; as a rule, active = well fitted curve in either direction with a large enough effect (not every such curve was filed as active); inconclusive = small, poorly fitted or top-dose-only effect, or another doubt; inactive = flat fitted curve, though single readings scatter.
% is set by controls: 0 for no effect and ±100 for the full control effect.

Test: NFAT Signaling Pathway (AID 444)
Details: Jurkat NFAT-bla M1, carbachol, beta-lactamase ratio, 5 h; at 7.69 µM (top of the series) unless noted
Description: NCGC Assay Overview: The nuclear factor of activated T cells (NFAT) family of transcription factors has been found primarily in most immune system cells and some other non-immune cells. NFAT plays the immunomodulatory role, primarily in T-cell activation and differentiation. NFAT target genes are also involved in the regulation of apoptosis and differentiation in non-immune cell types. The NFAT sequence was engineered to the upstream of the ?-lactamase reporter gene and transfected into Jurkat cells with co-transfection of muscarinic receptor1 [provided by Invitrogen Corp]. When an extracellular stimulus, such as carbachol, binds to the GPCR M1 receptor, it stimulates a signaling cascade that activates NFAT response element and ?-lactamase expression by phosphorylating the NFAT binding protein. This cell based ?-lactamase reporter gene assay can accurately monitor any changes occurring along the NFAT pathway, and can be used for screening small molecule inhibitor or activator upon activation by carbachol EC50 concentration. A small molecular library were screened in a titration series resulting in AC50s (can be either IC50s or EC50s).
NCGC Assay Protocol Summary: The cells were prepared in RPMI 1640 medium containing 0.1% dialyzed FBS and 25 mM HEPES at 1.6 x 10^6cell/ml. The assay was performed in 1536-well plate format as follows: 5 ul of cell preparation 23 nl of compounds 1ul of carbachol (final concentration 1 uM) Briefly centrifuge the plates and incubate at 37 °C for 5 hours 1 ul of CCF4 dye mixture Incubate the plates at RT for 1 hour Read the plate in EnVision plate reader (Ex= 405nm, and Em1=460nm and Em2=530nm). The %Activity was determined from the ratio of 460nm/530nm. Data normalization and AC50 calculations were accomplished using GeneData software.
For NC(N)=NC(N)=Nc1c(F)c(F)c(F)c(F)c1F, the activity change, negative = inhibition was -23.3% (inactive). With [O-][n+]1c(CN2CCCCC2)nc2cccc3c2c1-c1ccccc1-3 the activity change, negative = inhibition was 26.2% (inactive). In the case of O=S(=O)(O)[C@@H](c1ccccc1)[C@@H](O)c1ccccc1, the activity change, negative = inhibition is reported as 8.34% (inactive). For N#Cc1c(NC(=O)CCC(=O)O)ccc2ccccc12, the activity change, negative = inhibition was 18.9% (inactive). In the case of CCC(C)(C)c1ccc(Oc2cccc(C(=O)O)c2)cc1, the activity change, negative = inhibition is reported as -3.61% (inactive). With Cn1ncc2c(NCCc3ccccc3)nc(Cl)nc21 the activity change, negative = inhibition was 2.58% (inactive). In the case of O=S1(=O)CCN(Cc2ccccn2)CC1, the activity change, negative = inhibition is reported as 13% (inactive). In the case of c1cncc(CSc2ncnc3nc[nH]c23)c1, the activity change, negative = inhibition is reported as 19.6% (inactive). For O=C(O)c1cc(=O)[nH]c(=S)[nH]1, the activity change, negative = inhibition was 5.67% (inactive). In the case of Nc1ccc(S(=O)(=O)NCCS(=O)(=O)O)cc1, the activity change, negative = inhibition is reported as 6.94% (inactive). In the case of NC(N)=NNC(=O)C(=O)O, the activity change, negative = inhibition is reported as 4.61% (inactive). With NS(=O)(=O)c1cc2c(cc1Cl)N[C@H](Cc1ccccc1)NS2(=O)=O the activity change, negative = inhibition was 23.7% (inactive). In the case of O=C(O)CSCCc1ccccc1, the activity change, negative = inhibition is reported as -11.5% (inactive). For O=[N+]([O-])c1ccc(CSc2ncnc3c2ncn3[C@@H]2O[C@@H](CO)[C@@H](O)[C@H]2O)cc1, the activity change, negative = inhibition was 11% [at 38 µM] (inactive). In the case of C[N+](C)(C)c1nc(N)nc2c1ncn2[C@H]1O[C@@H](CO)[C@@H](O)[C@H]1O, the activity change, negative = inhibition is reported as 2.16% (inactive). With NC(=O)C[C@H](N)C(N)=O the activity change, negative = inhibition was 12.4% (inactive). For O=C(O)C/C=C\CC(=O)O, the activity change, negative = inhibition was 2.57% (inactive). For OCCNc1ncnc2nc[nH]c12, the activity change, negative = inhibition was 9% (inactive). For CC(C)[C@]1(Cl)CC[C@@H]2[C@]3(C)CCC[C@@](C)(C(=O)O)[C@H]3C[C@H](Cl)[C@@]2(Cl)[C@H]1Cl, the activity change, negative = inhibition was 0.923% (inactive). In the case of N=C(N)SCc1cccc2c(=O)cc(-c3ccccc3)oc12, the activity change, negative = inhibition is reported as -23% (inactive). For FC(F)(F)c1cc(NC(=S)N2c3ccccc3-n3cccc3[C@H]2c2cccnc2)cc(C(F)(F)F)c1, the activity change, negative = inhibition was 16.9% (inactive). With Nc1ncnc2nc(N3CCN(CCO)CC3)[nH]c12 the activity change, negative = inhibition was 8.33% (inactive). With Cn1c(=O)c2c(nc(NCCNc3nc4c(c(=O)n(C)c(=O)n4C)n3C)n2C)n(C)c1=O the activity change, negative = inhibition was 8.54% (inactive). In the case of Cc1cc(N=Cc2c(CO)cnc(C)c2O)c(N=Cc2c(CO)cnc(C)c2O)cc1C.[Zn], the activity change, negative = inhibition is reported as 14.7% (inactive). With O=C(O)c1nn(-c2ccccc2-c2n[nH]c(=O)[nH]c2=O)c(=O)[nH]c1=O the activity change, negative = inhibition was 18.8% (inactive). In the case of O=C(O)c1cncc(C(=O)O)c1, the activity change, negative = inhibition is reported as 3.72% (inactive). With O=C(O)CCCCn1ccc(=O)[nH]c1=O the activity change, negative = inhibition was -9.32% (inactive). With Cn1c(=O)c2[nH]c(CS(=O)(=O)Cc3nc4c([nH]3)c(=O)n(C)c(=O)n4C)nc2n(C)c1=O the activity change, negative = inhibition was -4.99% (inactive). In the case of C[C@@H]1C[C@@H]2[C@H]3CCC4=CC(=O)C=C[C@]4(C)[C@]3(Cl)[C@@H](O)C[C@@]2(C)[C@@]1(O)C(=O)CO, the activity change, negative = inhibition is reported as 6.53% [at 38 µM] (inactive). With O=C(O)[C@@H](O)[C@H](O)C(=O)O the activity change, negative = inhibition was 14.9% (inactive). With NC(N)=N[C@@H]1C(O)[C@H](N=C(N)N)[C@@H](O)C(O)[C@H]1O (stereo not given in full) the activity change, negative = inhibition was 13.4% (inactive). In the case of CC(C)CNC(=O)O, the activity change, negative = inhibition is reported as 0.858% (inactive). With CSc1nc(C)cc(Nc2ccc(O)c(CN3CCCCC3)c2)n1 the activity change, negative = inhibition was -16.1% (inactive). In the case of O=C(O)/C(=C\c1ccc(O)cc1)c1cccc2ccccc12, the activity change, negative = inhibition is reported as 2.46% (inactive). For O=C(O)[C@H](Cc1ccc(O)c([N+](=O)[O-])c1)N1C(=O)c2ccccc2C1=O, the activity change, negative = inhibition was 11.4% (inactive). With C[N+]1(CCC(=O)c2ccco2)CC2CCC(CC2)C1 (stereo not given) the activity change, negative = inhibition was 7.5% (inactive). For O=C(O)c1ccc(Cc2ccccc2C(=O)O)cc1, the activity change, negative = inhibition was 5.4% (inactive). With OC[C@@H]1O[C@@H](N2CCN([C@@H]3O[C@@H](CO)[C@@H](O)[C@H](O)[C@H]3O)CC2)[C@@H](O)[C@H](O)[C@H]1O the activity change, negative = inhibition was -2.18% (inactive). With c1ccc(-c2ccc(-c3ccc(C4=NCCN4)cc3)o2)cc1 the activity change, negative = inhibition was 9.65% (inactive). In the case of N/N=C1/c2ccccc2N[C@H]1OC(=O)Nc1cccc(Cl)c1, the activity change, negative = inhibition is reported as -19.2% (inactive).
